Screening results deposited in PubChem by National Center for Advancing Translational Sciences (NCATS).
IL-1B inflam inh = inhibitors of inflammasome signaling (IL-1 beta secretion); activity change, % at 57.5 µM; THP-1 LPS/ATP IL-1B secretion, AlphaLISA, 16 h; stronger effect = lower value; 360,000 tested, 4.7% active; in the data active = activity change below about -50%; inconclusive = mostly about -30% to -49%
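THP-1 cells pretreated 1 hr with compounds (up to 57.5 uM final), then stimulated with LPS (250 ng/mL final) plus ATP (1.25 mM final); secreted IL-1B measured by AlphaLISA after 16 hr, decreased signal indicating inhibition.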
HT1080 IDH1KD tx = toxicity to HT-1080 IDH1 knockdown cells (counter line). HT-1080 IDH1 knockdown viability, ATP luminescence, 48 h. Potency, µM (doses to about 46.1 µM), inactives show top-dose activity, negative = toxicity, hits mostly cytotoxic. 360,000 tested, 2% active;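 note: potency is the fitted concentration of half-maximal effect; 0% = DMSO wells and -100% = cell-free medium wells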
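Using the IDH1-knockdown HT-1080 line run in the same batch and compound series as the NT line, viability after 48 h at 37 °C was determined by CellTiter-Glo luminescence and expressed as % activity.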
TDP1 cell noCPT = qHTS for Inhibitors of human tyrosyl-DNA phosphodiesterase 1 (TDP1): qHTS in cells in absence of CPT. DT40 Tdp1-/- hTDP1 cells, no CPT, ATP luminescence, 48 h. Potency, µM (series often up to 46.2 µM), for inactives: at the top dose activity change, negative = growth inhibition, actives largely listed as inhibitors. 420,000 tested, 15% active. AID 686978, 2013; note: potency is the fitted concentration of half-maximal effect; nearly all actives have a fitted effect of over 55% in size
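Readout: luminescence from CellTiter-Glo after 30 min in the dark at RT. Cells: DT40 Tdp1-/- with stable hTDP1, 400/well. Exposure: compounds alone, ≥48 hr, 37 °C.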
DT40 TDP1 CPT = growth inhibition of DT40 Tdp1-/-;hTDP1 cells with camptothecin (screen for TDP1 inhibitors) | chicken DT40 Tdp1-/-;hTDP1 cells + 20 nM CPT, ATP luminescence, 48 h | Potency, µM (top dose mostly 46.2 µM), for the others: top-dose activity change, negative = growth inhibition, actives largely listed as inhibitors | AID 686979 | 420,000 tested, 12% active; note: potency is the fitted concentration of half-maximal effect; nearly all actives have a fitted effect of over 55% in size
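Chicken DT40 Tdp1-/- cells stably complemented with human TDP1 were seeded at 400 cells/well in medium containing 20 nM camptothecin, exposed to pin-transferred compounds, and grown at 37 °C for at least 48 hr. Viability was read as ATP luminescence.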
HT1080-NT tox = kills 2HG-producing HT-1080-NT fibrosarcoma cells; HT-1080-NT fibrosarcoma viability, CellTiter-Glo ATP luminescence, 48 h; Potency, µM (top dose mostly 46.1 µM), for the others: at the highest dose activity, negative = less viability, hits mostly cytotoxic; 360,000 tested, 1.6% active; AID 686970;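 note: NT is the 2HG producing partner of a matched IDH1 knockdown line; potency is the fitted concentration of half-maximal effect; 0% = DMSO-treated cells and -100% = media-only wells without cells; nearly all actives have a fitted effect of over 55% in size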
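Luminescent CellTiter-Glo readout after 48 hours of compound exposure at 37 degrees C defined viability of HT-1080-NT cells. Activity was normalized to DMSO wells and cell-free media wells; concentration-response curves were fitted and assigned curve classes.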
Active calls of the source: *; u = inconclusive; x = no result shown; [ ] = another dose, or the depositor's remark. Hits are enriched below; roughly 19% of the tested compounds scored in any of these assays. Unless noted, calls come from the whole dose curve; as a rule, active = well fitted curve in the direction sought with a large enough effect; inconclusive = small, poorly fitted or top-dose-only effect, or another doubt; inactive = no such curve, though single readings can be large; an effect the other way counts as inactive or inconclusive. Unless noted, % is set by controls: 0 for no effect and ±100 for the full control effect.

SMILES	IL-1B inflam inh	HT1080 IDH1KD tx	TDP1 cell noCPT	DT40 TDP1 CPT	HT1080-NT tox
CCOCCn1c(CN2CCN(C)CC2)nc2c1c(=O)n(C)c(=O)n2C	-21.4	-1.4%	2.1%	-6.3%	-2.3%
CN(C)c1ccc(/C=C\C=C/c2ccnc3ccccc23)cc1	x	x	0.1µM*	0.0794µM*	x
Cn1c2ccccc2c(=O)c2ccc(C#CC3(O)CCCCC3)cc21	-53.8*	u	10.3µM*	13µM*	u
O=C(NCC(c1ccc2c(c1)OCO2)N1CCN(c2ccccc2F)CC1)c1ccccc1F (stereo unspecified)	x	x	14.6µM*	11.6µM*	x
Cc1oc(-c2cccs2)nc1CN1CCN(Cc2ccc(F)c(F)c2)C(CCO)C1 (stereo unspecified)	-26.9	-8.1%	u	u	-9.5%
COc1ccccc1CC(=O)NC1CCCCCC1	-20.0	10.3%	1.1%	-4.3%	2.6%
COc1ccc(CC(=O)NCc2cccs2)cc1	45.3	u	14.6µM*	23.1µM*	-20.4%
COc1ccc(Cl)cc1C(=O)NNC(=O)CSc1nnnn1C	11.9	13.8%	-2.4%	5.4%	16.2%
CCCCc1ccc(N/C(N)=N/c2nc(C)cc(C)n2)cc1	x	20.6µM*	5.17µM*	u	32.6µM*
CCC1Sc2ccc(S(=O)(=O)CCC(=O)NCc3ccco3)cc2NC1=O (stereo unspecified)	14.7	-22.5%	u	u	-16.5%
Clc1cccc(Cc2c(-c3cccc(Br)c3)nc3ccc(Br)cn23)c1	-2.8	-20.3%	u	u	-21.9%
O=C(C[n+]1cccc(CNC(=O)c2ccc(OC(F)F)cc2)c1)Nc1cccc(C(F)(F)F)c1	-70.9*	-26.7%	u	-21.0%	-22.1%
CCOc1ccc(C(=S)NC2CCCCC2)cc1OCC	-0.6	-3.6%	4.61µM*	u	-0.6%
CCC(c1nnnn1Cc1ccco1)N1CCN(c2cc(Cl)ccc2C)CC1 (stereo unspecified)	-60.1*	-24.6%	u	u	-25.4%
COc1ccc(CCN2CCCC(CN(C)Cc3cc(Cl)c(O)c(OC)c3)C2)cc1 (stereo unspecified)	-11.2	-19.3%	u	-24.3%	-22.7%
COC(=O)C1CCN(Cc2ccc3c(c2)CN(C(=O)c2cc(C)on2)CCO3)CC1	x	x	-17.5%	9.5%[9.04 µM]	x
Cn1c(-c2c(N)n(C3CCCC3)c3nc4ccccc4nc23)nc2ccccc21	-5.5	u	u	u	u
CN(CCOc1ccc(Br)cc1)CC(O)COc1ccc(C#N)cc1 (stereo unspecified)	-87.4*	u	4.11µM*	u	20.6µM*
O=C(CSc1nc(=O)n(CCCN2CCOCC2)c2c1CCCC2)Nc1cccc(Cl)c1	-12.6	3.7%	u	-20.5%	-0.2%
Cc1ccc(NC(=O)Cn2c(C)cc(C)c(C#N)c2=O)cc1	x	x	-22.7%	3.2%	x
CCCCC(=O)NCCNc1nc2c(c(=O)n(C)c(=O)n2C)n1Cc1ccccc1	14.6	-2.3%	u	u	2.2%
Cc1ccc(-c2nc3c(c(=O)c4ccccc4n3C)c(=O)n2-c2ccccc2)cc1	30.4	26.3%	u	-26.3%	18.0%
CC(C)(C)OC(=O)C[C@@H]1C/C=C\C[C@@H](CC(=O)N(CCO)Cc2ccccc2)C(=O)N2CCC[C@@H]2COC1=O	3.2	6.0%	-26.0%	-39.7%	8.3%
O=C(CCCCC(=O)NN=Cc1ccccc1O)NN=Cc1ccccc1O	123.2	6.51µM*	5.8µM*	5.8µM*	u
O=C(Nc1cccc(S(=O)(=O)N2CCOCC2)c1)c1ccc(Cl)nc1	25.9	0.0%	23.1µM*	16.4µM*	-9.5%
SMILES	IL-1B inflam inh	HT1080 IDH1KD tx	TDP1 cell noCPT	DT40 TDP1 CPT	HT1080-NT tox
O=C(NCC1CCN(c2ccc(S(=O)(=O)N3CCOCC3)cc2)CC1)c1cccc(Cl)c1	-13.2	-22.9%	11.6µM*	u	-4.9%
O=C(c1ccc(CS(=O)c2ccccc2Cl)o1)N1CCN(c2cccc(C(F)(F)F)c2)CC1 (stereo unspecified)	x	x	0.517µM*	0.651µM*	x
O=C(O)COc1ccc2c(-c3ccccc3)cc(=O)oc2c1	9.6	16.9%	-2.4%	-0.7%	16.0%
CCOc1cc(C2NC(=O)c3c(sc4c3CCN(C)C4)N2)ccc1OC(=O)c1ccc(Br)cc1 (stereo unspecified)	x	x	3.5%	3.7%	x
O=[N+]([O-])c1ccc(/C=N/Nc2nc(N3CCCCCC3)nc(N3CCCCCC3)n2)o1	u	u	u	25.9µM*	u
Brc1cccc(-c2nc3ccc(Br)cn3c2Cc2ccccc2)c1	58.3	8.9%	u	u	4.7%
COc1cc(/C=C/C(=O)OCC(=O)Nc2ccc(C)c(S(=O)(=O)N3CCCCC3)c2)ccc1O	-13.8	-28.2%	25.9µM*	u	u
COc1ccc(NS(=O)(=O)c2cccc(C(=O)Nc3ccccc3C(=O)O)c2)cc1	48.2	9.4%	-2.6%	-8.4%	6.9%
CN1CCN(c2ccc3sc(-n4ccc5ccccc54)nc3c2)CC1	-16.4	u	13µM*	16.4µM*	u
CCN(Cc1nc2ccccc2c(=O)[nH]1)C(=O)c1cc2c(s1)CCCCC2	42.7	1.7%	u	14.6µM*	2.5%
CC(C)=CCC1C(=O)N(c2ccccc2)N(c2ccccc2)C1=O	x	x	3.76µM*	3.76µM*	x
CCOC(=O)c1cc(C#N)c(N2CCN(C(=O)c3cccc(C(F)(F)F)c3)CC2)nc1C(F)(F)F	u	u	14.6µM*	u	2.5%
CCOc1ccccc1NC(=O)Cn1c(=O)n(-c2ccc(Cl)cc2)c(=O)c2oc3ccccc3c21	x	x	-13.0%	-15.1%	x
COc1ccc(-c2nnc3n(CCc4ccccc4)c(=O)c4ccccc4n23)c(OC)c1	25.9	17.3%	13µM*	18.4µM*	5.5%
CC(C)CC(=O)N1CCN(S(=O)(=O)c2ccc(C3CCCCC3)cc2)CC1	0.0	-4.3%	11.6µM*	20.6µM*	3.2%
O=C(CS(=O)CC(=O)NC12CC3CC(CC(C3)C1)C2)Nc1ccc(F)cc1 (stereo unspecified)	9.0	-4.9%	-8.2%	-2.2%	-22.7%
Cc1c(C)n(C)c2ccc(C(=O)NCCCN3CCN(c4ccccc4F)CC3)cc12	-1.5	u	u	9.2µM*	u
CC(=O)c1ccc(OCCCC(=O)Nc2ccc(C)c(S(=O)(=O)N3CCCCC3)c2)cc1	-24.8	-10.1%	u	u	u
CN(C)S(=O)(=O)c1ccc(C(=O)OCC(=O)N2CC3(C)CC2CC(C)(C)C3)cc1 (stereo unspecified)	13.1	6.3%	-9.5%	u	10.5%
CCCCN(C)CC(O)Cn1cc(/C=C/C(=O)c2ccc(Br)cc2)c2ccccc21 (stereo unspecified)	x	x	5.17µM*	6.51µM*	x
O=C(Nc1ccc(S(=O)(=O)N2CCOCC2)cc1)c1ccc(Cl)cc1	-6.4	-1.4%	20.6µM*	20.6µM*	-12.9%
CC1(C)Cc2nc3sc4c(=O)n(CC(=O)NCc5ccccc5)cnc4c3cc2CO1	53.0	3.55µM*	3.66µM*	4.61µM*	8.91µM*
COc1cccc(CN(C)CCCn2cnc(C(=O)Nc3ccc(C)c(C)c3)n2)c1	-21.6	-2.2%	u	20.6µM*	-3.9%
COc1ccc(N(C(=O)COc2ccccc2OC)S(=O)(=O)c2ccc(Cl)cc2)cc1	x	x	23.1µM*	16.4µM*	x
Cc1cc(C)nc(-n2nc(C)c3c2NC(=O)CC3c2ccccc2OC(C)C)n1 (stereo unspecified)	x	x	18.4µM*	16.4µM*	x
